Source: PubChem (several laboratories)
Shn3 3UTR inh: Schnurri-3 reporter inhibition in Clone20 osteoblasts; Clone20 osteoblast Shn3 3'UTR firefly luciferase, 24 h; inhibition, % at 12.5 µM; 360,000 tested, 0.52% active;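 active = mean inhibition of at least 75% with every replicate also reaching 75%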
TWEAK-Fn14 inh: blocks TWEAK-Fn14 interaction in a reporter cell assay; TWEAK-stimulated Fn14 reporter cells, luciferase luminescence, 8 h; inhibition, % at 10 µM; 360,000 tested, 2% active; AID 1159606; in the data active = inhibition above about 50%
LMP1 NFkB inh: reduces LMP1-driven NF-kappaB luciferase signal; LMP1-induced NF-kappaB luciferase reporter cells, luminescence; AID 504558; 350,000 tested, 0.69% active; inhibition, % at 12.5 µM; in the data active = inhibition above about 41%
Peg3 prom inh: Peg3 promoter activity inhibition; HeLa PEG-Prom luciferase reporter, luminescence, overnight; inhibition, % at 20 µM; 360,000 tested, 1.7% active;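 active = inhibition of at least 50% at 20 µM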
TRPM1 prom inh: MITF TRPM1 promoter inhibition in SK-MEL-5 cells; 330,000 tested, 0.83% active; SK-MEL-5 TRPM1 promoter luciferase, 24 h; inhibition, % at 12.5 µM;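 active = mean inhibition across replicates of 60% or more, whatever share of single replicates reaches that level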
TROY NFkB inh: TROY signaling inhibition. Q293 LMP1-TROYcd NF-kB luciferase reporter, 4 h. inhibition, % at 10 µM. 360,000 tested, 0.98% active. AID 1347056;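 active = compounds whose plate-normalised and pattern-corrected inhibition of the luciferase reporter signal at the single screening dose is 50% or more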
Each line names hits and unclear results; the compound was inactive in the other large screens. The list is not random: actives were taken first. Their share in the collection is about 4.1%.

COc1ccc2oc(=O)c(C(=O)Nc3cccc(C)c3)cc2c1	none
O=C(N/C(=C/c1ccccc1Cl)C(=O)N1CCOCC1)c1ccccc1	LMP1 NFkB inh 67
Cc1sc2nc3c4ccccc4c(NCc4ccco4)nn3c(=O)c2c1C	TWEAK-Fn14 inh 64
COc1cc(/C=N/N=C(N)N)ccc1OCc1ccc(Cl)cc1	TWEAK-Fn14 inh 81, Peg3 prom inh 103, TRPM1 prom inh 89, TROY NFkB inh 62
CCOc1ccc(Nc2nc(N)c3ccccc3n2)cc1	TWEAK-Fn14 inh 91.6, LMP1 NFkB inh 53.4, Peg3 prom inh 57.5, TROY NFkB inh 61.2
CC(=NNC(=S)Nc1ccccc1)c1ccccn1	LMP1 NFkB inh 71.7 (no result: TRPM1 prom inh)
CC(C)Cn1c(-c2ccncc2)n[nH]c1=S	none
CC(=O)c1c(C(C)=O)c(C)n(C(c2ccccc2)c2ccccc2)c1C	none
CCCCCCNC(=O)O[C@H]1Cn2c(=O)ccc(=O)n2[C@@H]2CN(S(=O)(=O)c3ccc(C)cc3)C[C@]12O	Shn3 3UTR inh 91, TWEAK-Fn14 inh 89, Peg3 prom inh 103 (no result: TRPM1 prom inh)
Cc1cc(N2CCN(c3ccc([N+](=O)[O-])c4cccnc34)CC2)c2ccccc2n1	Peg3 prom inh 106, TRPM1 prom inh 76
COc1ccc(F)cc1CSc1nnnn1-c1ccc(O)cc1	none
Cc1c(C#N)c(NC(=O)CCl)n(Cc2ccccc2)c1C	Shn3 3UTR inh 95.3, Peg3 prom inh 53.5, TRPM1 prom inh 81.3
Cc1nc(NC(=O)c2ccc([N+](=O)[O-])cc2Cl)sc1C(=O)N(C)C	none
Cc1cccc(Nc2nc(N)nc(CCl)n2)c1C	Peg3 prom inh 57.7 (no result: LMP1 NFkB inh, TRPM1 prom inh)
CCS(=O)(=O)N1Cc2ccccc2CC1C(=O)Nc1nc2ccccc2s1 (centres undefined)	TWEAK-Fn14 inh 80.9, TROY NFkB inh 70.2
Cc1ccc(Sc2ncnc3onc(C)c23)cc1	none
Cc1cccc(NC(=S)NC(=O)CC2CC(C)(C)OC2=O)c1 (centres undefined)	none
CCOc1ccc(OCC(=O)Nc2nccs2)cc1	TWEAK-Fn14 inh 85, LMP1 NFkB inh 43, Peg3 prom inh 59, TROY NFkB inh 65
O=C(Oc1ccccc1N1CCOCC1)c1sccc1Br	none
O=S(=O)(c1ccc(OC(F)(F)F)cc1)N1CCC(O)(c2cccc(C(F)(F)F)c2)CC1	TROY NFkB inh 58
CCOC(=O)NC(=S)Nc1ccc(OC)cc1	none
O=C(/C=C/c1cn(-c2ccccc2)nc1-c1cccnc1)c1ccco1	TWEAK-Fn14 inh 80
CCCSc1nc(C)c(-c2csc(C(C#N)=C3CCCC3)n2)cc1C#N	TWEAK-Fn14 inh 64
Cc1ccc([C@@H]2CC=C(C(=O)O)[C@H](c3ccc(C(C)(C)C)cc3)N2S(=O)(=O)c2ccc(C)cc2)cc1	TWEAK-Fn14 inh 52, TROY NFkB inh 65
O=C(/C=C/c1cn(-c2ccccc2)nc1-c1cccnc1)N1CCCC1	LMP1 NFkB inh inconclusive
CCc1ccc(OCc2n[nH]c(=S)n2C(C)CCCC(C)C)cc1 (centres undefined)	Peg3 prom inh 111
CC1CCC/C(=C(\C#N)c2nc(-c3cc4ccccc4oc3=O)cs2)C1 (centres undefined)	TWEAK-Fn14 inh 64, TROY NFkB inh 66
CCc1ccccc1NC(=O)COc1ccc2c(=O)c(Oc3cc(C)ccc3C)coc2c1	TROY NFkB inh 56
O=C(Nc1nnc(C2CC2)s1)C1CC(=O)N(c2ccc3c(c2)OCCO3)C1 (centres undefined)	TWEAK-Fn14 inh 78, TROY NFkB inh 51
CCCCCCN1C[C@@H](n2cc(-c3ccc(F)cc3)nn2)[C@H](O)C[C@@H]1c1ccc(Cl)cc1	Shn3 3UTR inh inconclusive, Peg3 prom inh 69 (no result: TRPM1 prom inh)
CCOC(=O)C(Cc1ccccc1)C(=O)NCc1ccccc1 (centres undefined)	none
CCC1CCCCN1Cc1ccc(CNC(=O)CCc2nnc3ccc(N4CCCCC4)nn23)o1 (centres undefined)	none
NS(=O)(=O)c1cccc(NC(=O)COC(=O)/C=C/c2nc3ccccc3s2)c1	none
c1ccc(OCCNc2ccn3nc(-c4ccc(OCCN5CCOCC5)cc4)cc3n2)cc1	TWEAK-Fn14 inh 53.6 (no result: LMP1 NFkB inh, TRPM1 prom inh)
COc1ccc(CCNC(=O)c2ccccc2OCc2c(C)noc2C)cc1	none
CN1CCn2cnc(C(=O)N[C@@H](Cc3ccccc3)C(=O)OC(C)(C)C)c2C1=O	none (no result: TRPM1 prom inh)
COc1cccc(/C=N/NC(=O)c2c(C)nc3ccc(Br)cn23)c1O	Shn3 3UTR inh inconclusive, LMP1 NFkB inh 63.5, TRPM1 prom inh 67.4
COc1ccc(-c2ccc(C#N)c(SCC(=O)Nc3sc4c(c3C#N)CCC4)n2)cc1OC	Peg3 prom inh 75
COc1cc(-c2cc3nc(NCc4cccs4)ccn3n2)cc(OC)c1OC	none (no result: LMP1 NFkB inh, TRPM1 prom inh)
O=C(/C=C/c1ccc(Cl)cc1)N1CCN(c2ccc([N+](=O)[O-])c(N3CCOCC3)c2)CC1	TWEAK-Fn14 inh 64, TROY NFkB inh 56
Cc1ccc(C=Nc2ccc(N(C)C)cc2)o1	TWEAK-Fn14 inh 61.8
COCc1nnc(NC(=O)COc2ccc3c(c2)OCO3)s1	none
CCOC(=O)c1ccc(NC(=O)N2CCN(c3ccccc3OC)CC2)cc1	none
Nc1c(N2CCCC2)cc(Cl)c2nonc12	TRPM1 prom inh 74
O=C(NCc1ccco1)/C(=C\C=C\c1ccccc1)NC(=O)c1ccccc1Br	TROY NFkB inh 70
Cc1ccc(Cl)cc1NS(=O)(=O)N1CCOCC1	none
CCCCCc1c2c(cc(O)c1C(=O)O)OC(=O)c1c(cc(OC)cc1C(=O)CCCC)O2	TROY NFkB inh 62 (no result: TRPM1 prom inh)
CCOC(=O)C1CCN(C(=O)/C=C/c2ccc(OC)cc2)CC1	none
Nc1nc(Nc2ccc(Cl)cc2)nc2ccccc12	TWEAK-Fn14 inh 80.0
COc1cccc(/C=C/C(=O)N2CCN(S(=O)(=O)c3ccccc3)CC2)c1OC	TWEAK-Fn14 inh 73
Cc1nc2ccccc2c(=O)n1NC(=O)COc1ccccc1	none
CCN1CCN(c2nc(Nc3ccc(NC(C)=O)cc3)nc(Nc3ccc(NC(C)=O)cc3)n2)CC1	TROY NFkB inh 63.4
CCn1c2c(c(=N)c3c1CCC3)CCC2	none
COC(=O)c1ccc(COc2ccc(/C=C(\C#N)c3nc4ccccc4[nH]3)cc2OC)o1	TWEAK-Fn14 inh 60
